# L3MBTL1 inh-1: inhibitors of human L3MBTL1; Q9Y468; AlphaScreen L3MBTL1–H3K9me1 peptide binding; Potency, µM (doses to about 57.1 µM), inactives show top-dose activity, negative = inhibition, most hits filed as inhibitors; 230,000 tested, 0.66% active; AID 485360; further: potency means the concentration at half of the fitted maximal effect; on the % scale 0 is the no-effect control and ±100 the full control effect; nearly all actives have a fitted effect of over 60% in size
#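 AlphaScreen assay: L3MBTL1 (50 nM final) was preincubated 30 min at room temperature with biotinylated H3(1-15)K9me1 peptide (75 nM final), then 30 min with library compounds; streptavidin donor and nickel chelate acceptor beads (10 ug/mL final) added, 30 min dark.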
# CtBP-E1A inh: blocks the CtBP interaction with E1A; AlphaScreen GST-E1A/His-CtBP binding, 1536-well; hits give low values; activity change, % (concentration not given with the values); 340,000 tested, 0.49% active; in the data active means activity change below about -65%; inconclusive means mostly about -30% to -63%; further: on the % scale 0 is the no-effect control and ±100 the full control effect
#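 AlphaScreen with 125 nM GST-E1A and 125 nM His-CtBP (5X stocks) in Tris pH 8.0, 300 mM NaCl, BSA, Tween 20, TCEP. Compounds preincubated 2 h at 37 deg C, then glutathione donor/nickel acceptor beads added for 1 h at 37 deg C in dark.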
# Six1-Eya2 blk: Six1/Eya2 interaction inhibition. activity change, % (concentration not given with the values). 360,000 tested, 0.56% active. AID 651725. AlphaScreen GST-Six1/His-Eya2 binding, biochemical; hits give low values; in the data active means activity change below about -65%; inconclusive means mostly about -30% to -63%; further: on the % scale 0 is the no-effect control and ±100 the full control effect
# Target sequence (O00167 whole entry, looked up): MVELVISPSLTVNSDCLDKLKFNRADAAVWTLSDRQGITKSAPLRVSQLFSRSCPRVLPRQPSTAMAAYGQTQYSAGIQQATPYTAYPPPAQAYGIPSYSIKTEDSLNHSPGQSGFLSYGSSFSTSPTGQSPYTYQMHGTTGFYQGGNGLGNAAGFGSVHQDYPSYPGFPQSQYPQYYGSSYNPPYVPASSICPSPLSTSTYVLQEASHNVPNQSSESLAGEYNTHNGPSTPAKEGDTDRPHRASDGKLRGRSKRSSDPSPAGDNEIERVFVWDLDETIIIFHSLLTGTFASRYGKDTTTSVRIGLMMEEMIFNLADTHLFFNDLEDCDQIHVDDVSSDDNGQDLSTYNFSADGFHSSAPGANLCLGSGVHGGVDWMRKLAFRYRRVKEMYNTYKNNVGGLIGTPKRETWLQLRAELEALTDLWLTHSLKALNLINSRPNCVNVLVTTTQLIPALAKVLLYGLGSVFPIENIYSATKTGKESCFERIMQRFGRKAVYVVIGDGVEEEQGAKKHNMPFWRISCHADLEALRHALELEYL
# Target sequence (Q15475 whole entry, looked up): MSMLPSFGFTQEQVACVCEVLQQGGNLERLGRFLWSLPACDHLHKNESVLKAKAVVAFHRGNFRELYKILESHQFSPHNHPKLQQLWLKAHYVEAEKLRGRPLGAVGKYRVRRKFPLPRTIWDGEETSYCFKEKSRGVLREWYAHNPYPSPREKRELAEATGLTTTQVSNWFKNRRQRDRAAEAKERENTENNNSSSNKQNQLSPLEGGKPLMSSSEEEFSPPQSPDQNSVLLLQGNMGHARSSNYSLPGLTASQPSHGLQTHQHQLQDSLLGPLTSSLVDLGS
#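 Six1/Eya2 binding was read as AlphaScreen signal after compounds were pinned into GST-Six1 plus His-tagged Eya2 (5X stock 250/500 nM) in pH 8.0 Tris/NaCl/TCEP buffer, beads added, then incubated 1 h, 37 C, dark.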
# JMJD2E inh: JMJD2E (human) inhibition; 230,000 tested, 1.6% active; Potency, µM (top dose mostly 57.1 µM), for the others: top-dose activity change, negative = inhibition, actives largely listed as inhibitors; JMJD2E catalytic domain, FDH-coupled NADH fluorescence (FDH is formaldehyde dehydrogenase); B2RXH2; active means well fitted inhibition curve with a large enough effect, not every such curve was filed as active; inconclusive means small, poorly fitted or top-dose-only effect, or another doubt; inactive means no such curve, though single readings can be large or run the other way;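 further: potency means the concentration at half of the fitted maximal effect; 0% = wells with enzyme and -100% = buffer wells without enzyme; nearly all actives have a fitted effect of over 50% in size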
# L3MBTL1 inh-2: L3MBTL1 binding inhibition validated; L3MBTL1 methyl-lysine binding inhibition, biochemical qHTS; Potency, µM, hits mostly inhibitors; shares compounds with L3MBTL1 inh-1; 500 tested, 91% active; further: potency means the concentration at half of the fitted maximal effect; nearly all actives have a fitted effect of over 70% in size
# AlphaScreen ctr2: AlphaScreen signal inhibition, L3MBTL1 hit counter-screen; shares compounds with L3MBTL1 inh-1; AlphaScreen counterscreen, signal inhibition; Potency, µM (top dose mostly 57.1 µM), inactives show at the top dose activity change, negative = inhibition, actives largely listed as inhibitors; 500 tested, under 10 active; AID 602224; further: potency means the concentration at half of the fitted maximal effect; 0% is about no effect
# Starred values were filed as active, the others as inactive; ? = inconclusive; . = not tested or not shown; [ ] = remark or other dose. The entries come from a sample that favours hits as a whole. Unless noted, the call rests on the fitted dose curve; in most records, active means well fitted curve in the direction sought with a large enough effect; inconclusive means small, poorly fitted or top-dose-only effect, or another doubt; inactive means no such curve, though single readings can be large; an effect the other way counts as inactive or inconclusive.
SMILES,L3MBTL1 inh-1,CtBP-E1A inh,Six1-Eya2 blk,JMJD2E inh,L3MBTL1 inh-2,AlphaScreen ctr2
CC(CN1CCCCC1)OC(=O)COc1ccc(Br)cc1 (stereo not drawn),0%,0,7,.,.,.
O=C1c2ccccc2NC(c2ccc(-c3ccccc3F)o2)N1O (stereo not drawn),4%,.,.,.,.,.
O=C(CCS(=O)(=O)c1ccc(Br)cc1)Nc1cc(F)ccc1F,28µM*,4,-3,-5%,27*,10%
Cn1nc(-c2ccccc2)nc1-c1ccccc1,0%,2,5,.,.,.
COc1cc(/C=N/Nc2ccc([N+](=O)[O-])cc2S(=O)(=O)N2CCOCC2)cc(OC)c1OC,11%,1,2,-1%,.,.
OCc1cc([C@@H](O)CNCCCCCCOCCCCc2ccccc2)ccc1O,.,.,.,13%,.,.
Nc1ccc(OC(=O)Nc2ccc(O)cc2)cc1,.,-6,9,18µM*,.,.
O=C(CCNC(=O)c1ccc(Br)cc1)NCc1cccnc1,-4%,-13,2,.,.,.
Cc1ccc(C)c(/C(O)=C2/C(=O)C(=O)N(CCN3CCOCC3)C2c2ccco2)c1 (stereo not drawn),25µM*,9,-6,?,11*,6%
Nc1c(C(=O)NCc2ccco2)sc2nc3c(cc12)C(=O)CCC3,32µM*,-18,-20,-3%,.,.

# Screens deposited in PubChem by National Center for Advancing Translational Sciences (NCATS).
